Test results from PubChem BioAssay (Tox21).
Inconclusive results are not listed. Where a call stands in place of a potency, no number is given. Activity calls are given as the source filed them. Calls follow the shape of the dose curve; as a rule, active = well fitted cell-killing curve with a large enough effect in the repeat runs; inconclusive = weak or mixed curves, or effect the other way; inactive = flat fitted curve, though single readings scatter.

Columns and labels:
[1] = cAMP Responsive Elements (CRE) small molecule antagonists, cell-based qHTS assay: qHTS cell viability counter screen (AID 2060913); also: nearly all actives have a fitted effect of over 40% in size
In short: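 Viability of NKH477-stimulated (0.25 uM final) CRE-bla HEK293T cells is measured by CellTiter-Glo luminescence following 3 hrs compound exposure at 37 C.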

[2] = cAMP Responsive Elements (CRE) small molecule agonists, cell-based qHTS assay: qHTS cell viability counter screen (AID 2060914); also: nearly all actives have a fitted effect of over 50% in size
In short: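 Cytotoxicity was measured as ATP luminescence (CellTiter-Glo, 30 min at room temperature) in the same wells as the CRE-bla FRET read-out. HEK293T CRE-bla cells had 3 h compound exposure at 37C/5% CO2.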

| Compound | Potency [1] | Potency [2] |
| --- | --- | --- |
| CC(CC(=O)Cl)CC(C)(C)C (configuration not stated) | inactive | inactive |
| COc1cc2c(cc1OC)C(=O)C(CC1CCN(Cc3ccccc3)CC1)C2 (configuration not stated) | inactive | inactive |
| Cc1cccc(C(C)(C)C)c1O | inactive | inactive |
| COc1ccc(C(=O)CC(=O)c2ccc(C(C)(C)C)cc2)cc1 | inactive | inactive |
| CC(C)CCOCc1ccccc1 | inactive | inactive |
| c1ccc2c(c1)CCc1ccccc1N2 | inactive | inactive |
